# Measurements taken from PubChem BioAssay (NCATS).
# Records with an inconclusive call do not appear. Where a call stands in place of a potency, no number is given. The source made the active and inactive calls. Calls follow the shape of the dose curve; as a rule, active = well fitted inhibition curve with a large enough effect; inconclusive = small, poorly fitted or top-dose-only effect; inactive = flat fitted curve, though single readings scatter.
# Test system: Zika virus NS2B-NS3 protease
# Test: Primary screen GU AMC qHTS for Zika virus inhibitors (AID 1347154); also: nearly all actives have a fitted effect of over 70% in size
# Conditions: Zika NS2B-NS3 unlinked protease, AMC fluorogenic substrate; series mostly up to 54.1 µM; activity change, negative = inhibition: at the top concentration
# Summary of the method: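 Unlinked Zika NS2B hydrophilic domain/NS3 protease domain noncovalent complex (25 nM final) in 10 mM Tris-HCl pH 8.0, 0.01% Tween 20, with AMC peptide substrate. Fluorescence (ex 340, em 450 nm) change over 15 min, room temperature; percent inhibition fitted to 4-parameter Hill equation.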
# Potency is read from the fitted curve at half-maximal effect.
Structure (SMILES),Potency,"activity change, negative = inhibition"
COC(=O)N[C@H](C(=O)N[C@@H](Cc1ccccc1)[C@@H](O)CN(Cc1ccc(-c2ccccn2)cc1)NC(=O)[C@@H](NC(=O)OC)C(C)(C)C)C(C)(C)C,inactive,–
Cc1ncc([N+](=O)[O-])n1CC(C)O (stereo not drawn),inactive,–
C[Se]CCC(N)C(=O)O (stereo not drawn),–,-3.65% [at 104 µM] (inactive)
COCCCN1CCC(NC(=O)c2cc(Cl)c(N)c3c2OCC3)CC1,inactive,–
CCOC(=O)C(C)Oc1cccc2c(=O)n(CC(=O)Nc3ccc4c(c3)OCCO4)ccc12 (stereo not drawn),–,12.1% (inactive)
CC(C)[C@H](N)C(=O)OCCOCn1cnc2c(=O)[nH]c(N)nc21,inactive,–
CN(C)[C@@H](CCOc1cccc2ccccc12)c1ccccc1,inactive,–
COc1ccc2cc([C@H](C)C(=O)O)ccc2c1,inactive,–
O=C(O)c1cc(=O)c2c(OCC(O)COc3cccc4oc(C(=O)O)cc(=O)c34)cccc2o1,inactive,–
Cc1nc(-c2ccc(OCC(C)C)c(C#N)c2)sc1C(=O)O,21.5 µM (active),–
CN(C)CCCC1(c2ccc(F)cc2)OCc2cc(C#N)ccc21 (stereo not drawn),–,-2.37% (inactive)
Nc1cccc2c1CN(C1CCC(=O)NC1=O)C2=O (stereo not drawn),inactive,–
COc1c2occc2cc2ccc(=O)oc12,inactive,–
